Data reported in the supplement of paper PMC10849652.
Targets with a hit are over-represented here; the source holds about 8,800 in all. About 0.5% of all pairs of compound and target were hits.

compound: CCCS(=O)(=O)Nc1ccc(F)c(C(=O)c2c[nH]c3ncc(-c4ccc(Cl)cc4)cc23)c1F [vemurafenib]; assay: log2 fold change, soluble protein after heating vs DMSO (PISA); higher = thermal stabilisation; K562 lysate, 10 uM; active = over 0.2 and 3.5 SD of the protein, either way, in both replicates (recomputed)
Summary of the method: (§1)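 K562 pellets were dounce-homogenised in PBS pH 7.4 containing 1 mM MgCl2, and the crude extract, at 1 mg/mL protein, was exposed to 10 μM compound for 30 min. Aliquots were heated for 3 min across 48°C-58°C, pooled, brought to 0.5% NP-40 at 4°C and spun at 21,000xg for 90 min, with the supernatant taken as soluble protein. TMTpro 16plex LC-MS/MS with equalised channel sums quantified that protein. Values are log-two fold changes in thermal stability relative to solvent controls, taken from duplicates.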

Chain of UniProt Q9BRA0 (Q9BRA0 whole entry, looked up): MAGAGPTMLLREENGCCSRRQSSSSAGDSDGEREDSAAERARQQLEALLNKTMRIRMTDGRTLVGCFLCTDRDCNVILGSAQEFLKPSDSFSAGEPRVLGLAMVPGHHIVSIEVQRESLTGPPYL
Chain of UniProt Q9NPF4 (Q9NPF4 whole entry, looked up): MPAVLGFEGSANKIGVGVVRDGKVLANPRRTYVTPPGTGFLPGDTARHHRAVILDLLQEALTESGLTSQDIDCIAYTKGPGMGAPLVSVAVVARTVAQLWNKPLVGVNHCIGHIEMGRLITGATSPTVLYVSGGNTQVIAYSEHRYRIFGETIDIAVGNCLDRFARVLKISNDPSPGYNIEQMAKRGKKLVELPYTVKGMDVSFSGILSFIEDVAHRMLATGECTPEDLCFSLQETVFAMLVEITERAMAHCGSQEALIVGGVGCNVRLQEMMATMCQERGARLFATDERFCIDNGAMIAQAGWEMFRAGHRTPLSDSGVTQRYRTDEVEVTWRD
Chain of UniProt Q96DH6 (Q96DH6 whole entry, looked up): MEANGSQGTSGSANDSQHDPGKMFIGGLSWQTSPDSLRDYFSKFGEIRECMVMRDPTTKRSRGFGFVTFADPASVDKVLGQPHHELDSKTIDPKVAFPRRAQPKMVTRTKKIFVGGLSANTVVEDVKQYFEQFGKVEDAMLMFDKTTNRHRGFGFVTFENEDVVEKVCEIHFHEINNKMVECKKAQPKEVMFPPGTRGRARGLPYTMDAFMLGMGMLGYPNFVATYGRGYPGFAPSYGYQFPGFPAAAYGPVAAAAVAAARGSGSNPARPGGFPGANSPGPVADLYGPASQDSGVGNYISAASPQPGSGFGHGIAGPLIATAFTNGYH
Chain of UniProt Q8IVI9 (Q8IVI9 whole entry, looked up): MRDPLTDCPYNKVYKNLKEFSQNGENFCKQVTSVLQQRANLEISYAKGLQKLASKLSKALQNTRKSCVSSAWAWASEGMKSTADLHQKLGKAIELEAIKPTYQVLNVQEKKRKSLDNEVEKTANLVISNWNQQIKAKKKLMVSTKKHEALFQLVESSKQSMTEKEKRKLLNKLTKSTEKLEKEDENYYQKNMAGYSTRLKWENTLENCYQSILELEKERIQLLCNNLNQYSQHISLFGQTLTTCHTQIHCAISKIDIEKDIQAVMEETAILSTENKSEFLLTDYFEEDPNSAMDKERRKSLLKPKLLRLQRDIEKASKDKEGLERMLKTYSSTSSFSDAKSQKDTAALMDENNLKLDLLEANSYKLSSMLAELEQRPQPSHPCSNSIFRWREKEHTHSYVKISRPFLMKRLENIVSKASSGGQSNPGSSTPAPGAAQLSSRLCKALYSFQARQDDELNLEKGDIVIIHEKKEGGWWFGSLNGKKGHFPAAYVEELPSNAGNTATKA
Chain of UniProt Q9Y639 (Q9Y639 whole entry, looked up): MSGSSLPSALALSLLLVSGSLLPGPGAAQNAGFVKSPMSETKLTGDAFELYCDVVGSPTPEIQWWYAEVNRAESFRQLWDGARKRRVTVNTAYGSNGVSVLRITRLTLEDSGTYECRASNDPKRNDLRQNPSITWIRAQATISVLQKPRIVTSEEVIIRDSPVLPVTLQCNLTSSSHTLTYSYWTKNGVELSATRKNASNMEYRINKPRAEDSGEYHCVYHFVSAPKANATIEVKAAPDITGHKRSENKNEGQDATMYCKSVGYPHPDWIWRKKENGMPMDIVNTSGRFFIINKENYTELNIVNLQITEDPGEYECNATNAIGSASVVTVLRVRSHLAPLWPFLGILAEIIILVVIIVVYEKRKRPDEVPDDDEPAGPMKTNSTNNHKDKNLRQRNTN
Chain of MTHFD1, A0A384N5Y3 (A0A384N5Y3 whole entry, looked up): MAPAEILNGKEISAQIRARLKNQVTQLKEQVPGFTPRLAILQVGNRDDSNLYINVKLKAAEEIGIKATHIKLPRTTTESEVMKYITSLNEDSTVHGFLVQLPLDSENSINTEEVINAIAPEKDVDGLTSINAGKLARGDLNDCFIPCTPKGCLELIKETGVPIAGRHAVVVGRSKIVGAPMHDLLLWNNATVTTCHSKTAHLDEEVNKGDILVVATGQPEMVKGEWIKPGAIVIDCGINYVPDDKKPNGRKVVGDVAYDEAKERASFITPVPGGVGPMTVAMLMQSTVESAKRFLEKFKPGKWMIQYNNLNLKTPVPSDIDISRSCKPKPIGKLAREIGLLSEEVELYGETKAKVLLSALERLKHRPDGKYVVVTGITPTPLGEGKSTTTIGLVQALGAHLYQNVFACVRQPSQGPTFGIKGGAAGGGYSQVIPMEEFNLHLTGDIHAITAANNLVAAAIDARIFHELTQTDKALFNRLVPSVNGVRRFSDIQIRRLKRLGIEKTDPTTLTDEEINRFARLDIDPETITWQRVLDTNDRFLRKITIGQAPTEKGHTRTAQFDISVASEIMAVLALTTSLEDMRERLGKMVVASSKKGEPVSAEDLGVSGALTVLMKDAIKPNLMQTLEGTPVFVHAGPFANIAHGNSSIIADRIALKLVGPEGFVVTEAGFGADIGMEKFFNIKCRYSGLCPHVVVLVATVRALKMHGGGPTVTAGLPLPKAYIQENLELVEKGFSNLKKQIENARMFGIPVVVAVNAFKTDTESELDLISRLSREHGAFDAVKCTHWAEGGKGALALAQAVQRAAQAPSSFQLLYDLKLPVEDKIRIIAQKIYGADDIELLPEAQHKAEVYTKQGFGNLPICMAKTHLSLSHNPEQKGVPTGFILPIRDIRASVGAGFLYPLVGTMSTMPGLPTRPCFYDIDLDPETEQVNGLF
Chain of UniProt Q8WUM0 (Q8WUM0 whole entry, looked up): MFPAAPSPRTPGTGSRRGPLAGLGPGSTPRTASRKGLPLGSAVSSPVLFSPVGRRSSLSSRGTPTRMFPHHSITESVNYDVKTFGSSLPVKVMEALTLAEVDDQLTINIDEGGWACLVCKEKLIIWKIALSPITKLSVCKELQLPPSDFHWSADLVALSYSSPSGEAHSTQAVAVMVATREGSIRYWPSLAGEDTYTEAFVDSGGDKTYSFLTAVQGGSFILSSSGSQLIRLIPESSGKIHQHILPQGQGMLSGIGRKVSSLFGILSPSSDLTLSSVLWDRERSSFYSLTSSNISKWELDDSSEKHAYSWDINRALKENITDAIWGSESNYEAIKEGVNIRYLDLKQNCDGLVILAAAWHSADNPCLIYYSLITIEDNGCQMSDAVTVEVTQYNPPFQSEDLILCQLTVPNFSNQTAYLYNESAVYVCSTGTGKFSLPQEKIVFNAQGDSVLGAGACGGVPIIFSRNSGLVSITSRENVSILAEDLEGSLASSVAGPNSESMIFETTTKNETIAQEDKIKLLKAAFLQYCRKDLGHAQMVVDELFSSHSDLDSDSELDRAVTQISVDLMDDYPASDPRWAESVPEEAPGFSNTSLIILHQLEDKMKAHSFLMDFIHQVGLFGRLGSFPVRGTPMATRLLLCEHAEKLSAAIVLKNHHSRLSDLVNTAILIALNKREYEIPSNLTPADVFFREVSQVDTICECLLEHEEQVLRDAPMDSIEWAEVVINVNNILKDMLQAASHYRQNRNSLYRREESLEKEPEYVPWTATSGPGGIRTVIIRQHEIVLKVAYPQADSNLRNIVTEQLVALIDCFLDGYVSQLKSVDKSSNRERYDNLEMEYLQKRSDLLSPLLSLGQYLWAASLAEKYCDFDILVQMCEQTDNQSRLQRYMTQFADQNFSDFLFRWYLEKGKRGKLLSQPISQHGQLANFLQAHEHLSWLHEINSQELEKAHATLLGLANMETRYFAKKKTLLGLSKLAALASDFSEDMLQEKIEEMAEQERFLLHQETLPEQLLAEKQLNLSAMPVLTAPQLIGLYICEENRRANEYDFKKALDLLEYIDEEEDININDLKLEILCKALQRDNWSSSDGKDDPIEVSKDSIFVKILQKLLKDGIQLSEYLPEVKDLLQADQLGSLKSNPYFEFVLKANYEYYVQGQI
Chain of UniProt P00156 (P00156 whole entry, looked up): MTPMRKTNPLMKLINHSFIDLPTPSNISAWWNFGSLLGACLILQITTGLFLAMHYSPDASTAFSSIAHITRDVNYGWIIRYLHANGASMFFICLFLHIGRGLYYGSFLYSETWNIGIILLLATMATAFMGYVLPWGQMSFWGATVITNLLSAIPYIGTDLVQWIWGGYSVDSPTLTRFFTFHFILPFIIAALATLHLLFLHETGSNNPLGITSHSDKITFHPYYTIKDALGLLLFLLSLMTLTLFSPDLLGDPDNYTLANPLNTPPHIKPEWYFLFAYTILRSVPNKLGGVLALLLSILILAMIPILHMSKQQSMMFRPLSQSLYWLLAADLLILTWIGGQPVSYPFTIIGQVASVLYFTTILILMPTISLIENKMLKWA
Chain of UniProt O75607 (O75607 whole entry, looked up): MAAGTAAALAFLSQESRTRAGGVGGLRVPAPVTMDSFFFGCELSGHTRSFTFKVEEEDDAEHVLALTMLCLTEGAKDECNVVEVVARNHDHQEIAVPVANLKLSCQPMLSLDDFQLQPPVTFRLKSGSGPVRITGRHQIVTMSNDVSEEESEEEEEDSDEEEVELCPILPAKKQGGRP
Chain of UniProt Q15843 (Q15843 whole entry, looked up): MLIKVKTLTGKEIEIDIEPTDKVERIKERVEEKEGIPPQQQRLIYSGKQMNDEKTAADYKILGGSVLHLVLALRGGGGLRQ
Chain of UniProt Q4G0N4 (Q4G0N4 whole entry, looked up): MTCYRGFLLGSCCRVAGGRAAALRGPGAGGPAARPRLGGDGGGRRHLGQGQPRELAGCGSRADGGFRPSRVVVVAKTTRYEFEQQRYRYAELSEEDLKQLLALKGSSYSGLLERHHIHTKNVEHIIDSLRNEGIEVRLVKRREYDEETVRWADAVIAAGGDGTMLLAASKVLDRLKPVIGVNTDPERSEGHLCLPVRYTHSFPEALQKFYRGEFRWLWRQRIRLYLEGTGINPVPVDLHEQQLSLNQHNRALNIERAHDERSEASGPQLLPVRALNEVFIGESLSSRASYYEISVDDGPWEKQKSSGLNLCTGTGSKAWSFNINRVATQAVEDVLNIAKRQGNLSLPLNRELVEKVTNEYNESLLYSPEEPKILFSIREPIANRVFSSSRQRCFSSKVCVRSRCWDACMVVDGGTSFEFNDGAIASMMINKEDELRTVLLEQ

log2 fold change, inactive:
NOSTRIN (UniProt Q8IVI9) 0.091
NUP160 (UniProt Q12769) -0.039
MT-CYB (UniProt P00156) 0.004
PARG (UniProt Q86W56) 0.028
OSGEP (UniProt Q9NPF4) 0.003
ORC3 isoform 2 (UniProt Q9UBD5) 0.016
MTHFD1, A0A384N5Y3 0.058
NAA38 isoform 2 (UniProt Q9BRA0) 0.049
NPTN (UniProt Q9Y639) -0.028
NUP133 (UniProt Q8WUM0) 0.009
MSI2 (UniProt Q96DH6) 0.039
PAN2 isoform 2 (UniProt Q504Q3) 0.072
NPM3 (UniProt O75607) 0.052

compound: CCCS(=O)(=O)Nc1ccc(F)c(C(=O)c2c[nH]c3ncc(Cl)cc23)c1F; assay: as above
Summary of the method: as §1

log2 fold change, inactive:
NUMBL (UniProt Q9Y6R0) 0.014
OPA1 isoform 2 (UniProt O60313) 0.029
MTHFD1L (UniProt B7ZM99) 0
PARD3 (UniProt Q8TEW0) -0.017
NACC1 (UniProt Q96RE7) -0.003
NEDD8 (UniProt Q15843) 0.019
PANK4 (UniProt Q9NVE7) 0.011
NAA35 (UniProt Q5VZE5) 0.015
OGFR (UniProt Q9NZT2) 0.025
MTMR6 (UniProt Q9Y217) 0.012
OTC (UniProt P00480) -0.063
NELFCD (UniProt Q8IXH7) 0.037
NFATC2IP (UniProt Q8NCF5) 0.069
NUDT4 isoform 2 (UniProt Q9NZJ9) 0.021
NADK2 (UniProt Q4G0N4) -0.013
NUP98 (UniProt P52948) 0.035
NR3C1 isoform 3 (UniProt P04150) 0.027
PAXBP1 (UniProt Q9Y5B6) 0.006
NCAPD3 (UniProt P42695) 0.047
NPLOC4 isoform 2 (UniProt Q8TAT6) 0.025
N4BP2 (UniProt Q86UW6) 0.052
NCAPD2 (UniProt Q15021) 0.014
NCAPG (UniProt Q9BPX3) 0.021
NOSTRIN (UniProt Q8IVI9) 0.024
NUP160 (UniProt Q12769) 0.02
MT-CYB (UniProt P00156) -0.03
PARG (UniProt Q86W56) 0.033
OSGEP (UniProt Q9NPF4) 0.026
ORC3 isoform 2 (UniProt Q9UBD5) -0.008
MTHFD1, A0A384N5Y3 0.011
NAA38 isoform 2 (UniProt Q9BRA0) 0.014
NPTN (UniProt Q9Y639) -0.042
NUP133 (UniProt Q8WUM0) 0.014
MSI2 (UniProt Q96DH6) -0.007
PAN2 isoform 2 (UniProt Q504Q3) 0.031
NPM3 (UniProt O75607) 0.03
